SMILES strings stand for the structures. A number with no mark means an inactive call. Inconclusive results are not listed. Activity calls are given as the source filed them. Unless noted, calls come from the whole dose curve; as a rule, active = well fitted curve in the direction sought with a large enough effect; inconclusive = small, poorly fitted or top-dose-only effect, or another doubt; inactive = no such curve, though single readings can be large; an effect the other way counts as inactive or inconclusive. Some results are limits rather than exact numbers.

We go through six molecules from PubChem BioAssay (NCATS).

For assay [1], the target named is Lysosomal acid glucosylceramidase (Homo sapiens) (UniProt P04062). As to the kind of experiment: Glucocerebrosidase-p2 (AID 348; in the data active = potency below about 10 µM; note: potency is the fitted concentration of half-maximal effect). The note with it: purified GBA, blue fluorogenic substrate, 40 min. In outline:
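Normal human glucocerebrosidase (0.2 nM) with blue fluorogenic substrate (80 uM final) in citrate/phosphate pH 5.9 with 10mM sodium taurocholate, 0.01% tween-20; 40 min RT, NaOH/glycine stop; fluorescence Ex 365/Em 440; AC50 from a titration from 0.6 nM upwards.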

The nature of assay [2]: AP1 Signaling Pathway (AID 357; active = well fitted curve in either direction with a large enough effect, not every such curve was filed as active; note: % is set by controls: 0 for no effect and ±100 for the full control effect). The note with it: ME-180 AP-1-bla reporter, EGF-induced, beta-lactamase ratio, 5 h; at 7.69 µM (top of the series) unless noted. In outline: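 AP-1-bla ME-180 cells, Opti-MEM + 0.5% dialyzed FBS, plated overnight 37 °C. Cpd titration + EC50 EGF, 5 h 37 °C. CCF4 2.5 h RT; ex 405, em 460/530 ratio → %activity, AC50.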
Assay [3] addresses Cytochrome P450 1A2 (Homo sapiens) (UniProt P05177). As to the kind of experiment: p450-cyp1a2 (AID 410; calls by dose curve; note: potency is the fitted concentration of half-maximal effect). Conditions: recombinant CYP1A2, luciferin-ME demethylation, luminescence; series mostly up to 57 µM. In outline: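 20nM CYP1A2, 100uM Luciferin-ME (=Km), 100mM KPO4; cpd 10 min RT; +NADPH regen, 60 min RT; stop/detect 20 min; luminescence. Normalized to furafylline 57 uM = full inhibition.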

The nature of assay [4]: NFAT Signaling Pathway (AID 444; active = well fitted curve in either direction with a large enough effect, not every such curve was filed as active;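 note: carbachol stimulus at about its EC50 of 1 µM final; % is set by controls: 0 for no effect and ±100 for the full control effect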). The note with it: Jurkat NFAT-bla M1, carbachol, beta-lactamase ratio, 5 h; at 7.69 µM (top of the series) unless noted. In short, it runs like this:
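Jurkat cells with NFAT-driven β-lactamase reporter and co-expressed M1 receptor, stimulated with carbachol (final 1 uM, ~EC50), compound titration, 5 h at 37 °C. CCF4 loaded 1 h at RT; 460/530 nm ratio gave %activity and AC50.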

Assay [5] can be described thus: Stat Signaling Pathway (AID 446; active = well fitted curve in either direction with a large enough effect, not every such curve was filed as active;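 note: ME-180 cervical cancer cells given 40 pM IL-6 alongside compound; SIE-controlled beta-lactamase reporter measured as 460/530 nm FRET emission ratio; % is set by controls: 0 for no effect and ±100 for the full control effect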). The note with it: ME-180 (cervical carcinoma) SIE beta-lactamase reporter, IL-6 stimulated, 5 h; at 7.69 µM (top of the series) unless noted. In outline: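 Compound effects on IL-6-induced STAT reporter activity were measured in ME-180 cells. After overnight culture, cells were co-treated with 40 pM IL-6 for 5 hrs before beta-lactamase substrate loading at room temperature.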

Assay [6] deals with Glucocorticoid receptor (Homo sapiens) (UniProt P04150). As to the kind of experiment: GR-EFC Redistribution (AID 451; calls by dose curve; note: potency is the fitted concentration of half-maximal effect). The note with it: CHO-K1 GR-EFC translocation, beta-gal luminescence, 2 h. In outline: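 CHO-K1 cells expressing nuclear EA and GR-ED fragments of b-gal; compounds titrated up to 46 uM final, 2 h at 37 C. GR nuclear translocation read as complemented b-gal luminescence after 1 h RT detection.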
Chain of Glucocorticoid receptor (Homo sapiens) (P04150 whole entry, looked up, the tested form may be a part): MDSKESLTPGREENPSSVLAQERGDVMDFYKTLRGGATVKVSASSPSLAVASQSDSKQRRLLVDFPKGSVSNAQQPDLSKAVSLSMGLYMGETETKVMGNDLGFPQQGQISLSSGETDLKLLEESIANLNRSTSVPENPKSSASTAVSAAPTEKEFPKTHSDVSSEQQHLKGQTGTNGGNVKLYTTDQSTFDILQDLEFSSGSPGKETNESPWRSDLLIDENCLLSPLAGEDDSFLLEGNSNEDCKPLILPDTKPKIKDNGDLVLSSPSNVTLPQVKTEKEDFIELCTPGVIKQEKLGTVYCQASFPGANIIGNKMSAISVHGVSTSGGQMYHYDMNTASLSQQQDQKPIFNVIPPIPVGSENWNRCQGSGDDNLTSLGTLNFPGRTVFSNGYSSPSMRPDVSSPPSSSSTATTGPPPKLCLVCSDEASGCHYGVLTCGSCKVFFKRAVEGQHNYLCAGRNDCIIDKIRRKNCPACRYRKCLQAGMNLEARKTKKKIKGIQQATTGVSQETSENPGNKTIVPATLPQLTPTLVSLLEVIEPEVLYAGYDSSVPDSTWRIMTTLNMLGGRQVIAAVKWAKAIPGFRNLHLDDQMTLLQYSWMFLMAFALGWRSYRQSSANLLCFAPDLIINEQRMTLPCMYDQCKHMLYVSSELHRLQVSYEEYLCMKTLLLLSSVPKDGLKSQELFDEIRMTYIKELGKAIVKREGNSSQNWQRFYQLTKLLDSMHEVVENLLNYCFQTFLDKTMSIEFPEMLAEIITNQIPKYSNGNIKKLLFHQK

Assay [7] addresses Mitogen-activated protein kinase 10 (Mus musculus) (UniProt Q61831). As to the kind of experiment: JNK3 AlphaScreen Assay (AID 530; active = well fitted curve in either direction with a large enough effect, not every such curve was filed as active;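 note: kinase came from lysate of stimulated human HepG2 cells; signal reports phosphorylation of biotinylated GST-cJun 1-79 at Ser73 with 10 µM ATP; % is set by controls: 0 for no effect and ±100 for the full control effect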). The note with it: JNK3 lysate, c-Jun phosphorylation; series mostly up to 57.1 µM. In short, it runs like this:
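HepG2 lysate (IL-1b/TNFa pre-activated) + biotin-GST-cJun 1-79 + anti-pSer73 cJun; cpd titration, 15 min RT; ATP 10 uM start; Tris pH 7.6, MgCl2, DTT, vanadate; beads in EDTA buffer; AlphaScreen.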
(In general: Bead proximity is the source of the signal in Alpha formats.)

The target in assay [8] is 3',5'-cyclic-AMP phosphodiesterase 4B (Homo sapiens) (UniProt Q07343). As to the kind of experiment: qHTS Assay for Inhibitors of PDE-IV (AID 607; active = well fitted activation curve with a large enough effect in the main read-out, with a control signal flat, not every such curve was filed as active; note: % of control where 0% means no effect). Conditions: HEK293 ACTOne CNG channel cells, membrane potential fluorescence; series mostly up to 22.9 µM. In outline: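 ACTOne HEK293 cells carry a modified cAMP-gated CNG channel and express endogenous PDE4; plated 1000 cells/well, compounds up to 22.9 uM final. Membrane-potential dye fluorescence (ex 535/em 590) was read; parental cells received 10 uM forskolin + 100 uM RO 20-1724.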
Chain of 3',5'-cyclic-AMP phosphodiesterase 4B (Homo sapiens) (Q07343 whole entry, looked up): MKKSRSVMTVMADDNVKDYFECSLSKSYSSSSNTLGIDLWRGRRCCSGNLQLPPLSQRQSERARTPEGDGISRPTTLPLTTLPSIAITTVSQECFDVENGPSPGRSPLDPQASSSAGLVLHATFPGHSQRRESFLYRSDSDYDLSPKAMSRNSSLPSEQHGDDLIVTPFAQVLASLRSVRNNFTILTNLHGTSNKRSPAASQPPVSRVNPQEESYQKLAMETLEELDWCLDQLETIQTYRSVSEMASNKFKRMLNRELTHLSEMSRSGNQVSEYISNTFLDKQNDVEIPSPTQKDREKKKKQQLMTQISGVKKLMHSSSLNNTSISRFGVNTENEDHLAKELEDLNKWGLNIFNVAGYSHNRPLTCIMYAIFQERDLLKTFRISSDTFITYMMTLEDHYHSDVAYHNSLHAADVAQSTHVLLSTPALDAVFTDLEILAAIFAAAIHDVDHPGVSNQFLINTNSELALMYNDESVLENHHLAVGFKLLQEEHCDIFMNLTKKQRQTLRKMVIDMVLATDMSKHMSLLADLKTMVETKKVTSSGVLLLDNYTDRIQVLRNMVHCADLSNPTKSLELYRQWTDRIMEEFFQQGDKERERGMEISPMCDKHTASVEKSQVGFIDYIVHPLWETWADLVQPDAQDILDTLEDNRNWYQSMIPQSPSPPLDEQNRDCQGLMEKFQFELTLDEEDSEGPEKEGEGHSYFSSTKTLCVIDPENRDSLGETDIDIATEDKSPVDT
(In general: Quantitative high-throughput screening tests each substance at several concentrations.)

In assay [9] the target is Cytochrome P450 3A4 (Homo sapiens) (UniProt P08684). As to the kind of experiment: qHTS Assay for Inhibitors and Substrates of Cytochrome P450 3A4 (AID 884). Note: potency is the fitted concentration of half-maximal effect; nearly all actives have a fitted effect of over 50% in size. Conditions: recombinant CYP3A4, Luciferin-PPXE luminescence; series mostly up to 57.1 µM. In outline:
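Luminescent readout of luciferin produced by CYP3A4 (20 nM) dealkylation of Luciferin-PPXE, 25 uM (its KM). NADPH-driven reaction ran 60 min at RT after 10 min compound preincubation; data scaled to 57 uM ketoconazole as 100% inhibition.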

Assay [10] has the same target. The assay is described as follows: qHTS Assay for Activators of Cytochrome P450 3A4 (AID 885). Note: nearly all actives have a fitted effect of over 65% in size. The note with it: recombinant CYP3A4, Luciferin-PPXE luminescence, 60 min; series mostly up to 57.1 µM. In outline: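 CYP3A4 activity: Luciferin-PPXE O-dealkylation, 25uM substrate, 200mM KPO4, RT throughout. Read-out is luciferase luminescence; higher values reflect activation.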

The target in assay [11] is Dual specificity protein kinase CLK4 (Homo sapiens) (UniProt Q9HAZ1). The assay is described as follows: qHTS Assay for Inhibitors of CDC-like Kinase 4 (Kinase-Glo Assay) (AID 1770). Note: nearly all actives have a fitted effect of over 65% in size. Note: potency is the fitted concentration of half-maximal effect. The note with it: recombinant Clk4, Kinase-Glo ATP depletion luminescence; series mostly up to 66.7 µM. In short, it runs like this: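 Substrate mix (RS peptide 100 uM, ATP 1 uM) dispensed, compound pinned in, then Clk4 added to 25 nM final. Incubated 4.5 h at RT; Kinase-Glo reagent added, luminescence read after 5 min.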
Chain of Dual specificity protein kinase CLK4 (Homo sapiens) (Q9HAZ1 whole entry, looked up): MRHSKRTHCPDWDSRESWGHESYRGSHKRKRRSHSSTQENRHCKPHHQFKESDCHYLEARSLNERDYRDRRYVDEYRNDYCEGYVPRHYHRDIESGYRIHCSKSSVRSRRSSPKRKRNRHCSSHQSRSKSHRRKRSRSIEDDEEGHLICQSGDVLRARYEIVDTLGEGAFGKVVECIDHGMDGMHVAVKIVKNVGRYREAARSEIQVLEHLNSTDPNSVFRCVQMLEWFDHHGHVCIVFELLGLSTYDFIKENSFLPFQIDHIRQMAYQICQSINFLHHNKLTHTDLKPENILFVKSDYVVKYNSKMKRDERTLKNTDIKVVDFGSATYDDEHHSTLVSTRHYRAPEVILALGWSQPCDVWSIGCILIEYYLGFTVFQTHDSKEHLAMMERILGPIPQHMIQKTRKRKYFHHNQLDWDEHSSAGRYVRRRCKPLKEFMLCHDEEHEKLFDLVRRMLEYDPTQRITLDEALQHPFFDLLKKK

The target is the same in assay [12]. As to the kind of experiment: qHTS Assay for Inhibitors of CDC-like Kinase 4 (ADP-Glo Assay) (AID 1771). Note: nearly all actives have a fitted effect of over 70% in size. Note: potency is the fitted concentration of half-maximal effect. The note with it: recombinant CLK4, ADP-Glo luminescence; series mostly up to 80 µM. In outline:
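25 nM Clk4, 100 uM RS peptide, 1 uM ATP (final); 2 mM MgCl2, 0.5 mM EGTA, 2.5 mM DTT, 0.01% Triton X-100; 1 hr RT. ADP-Glo readout: ATP depletion 45 min, conversion/luciferase 30 min, luminescence.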

For assay [13] the target is unchanged. The assay is described as follows: qHTS Assay for Inhibitors of CDC-like Kinase 4 (ADP-FP Assay) (AID 1795). Note: nearly all actives have a fitted effect of over 60% in size. Note: potency is the fitted concentration of half-maximal effect. Conditions: Transcreener ADP fluorescence polarization; series mostly up to 50 µM. In short, it runs like this: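 Clk4 6.25 nM; RS peptide 100 uM; ATP 1 uM; 25 mM Tris pH 7.5, 10 mM MgCl2; 1 h reaction. ADP detected via antibody/orange tracer FP displacement; TG003 positive control.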

The target in assay [14] is Ubiquitin carboxyl-terminal hydrolase 1 (Homo sapiens) (UniProt O94782). As to the kind of experiment: Inhibitors of USP1/UAF1: Pilot qHTS (AID 504865).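 Note: rhodamine fluorescence freed from ubiquitin-rhodamine substrate followed over time; top concentration of the series differs between compounds; % is set by controls: 0 for no effect and ±100 for the full control effect; nearly all actives have a fitted effect of over 35% in size.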 Conditions: purified USP1/UAF1, Ub-rhodamine cleavage fluorescence; series mostly up to 54.9 µM. In short, it runs like this:
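In 50mM HEPES pH 7.8 containing 0.5mM EDTA, 1mM TCEP, 0.1 mg/ml BSA and 0.01% Tween-20, 1nM USP1/UAF1 is exposed to compound for 15 min, then Ub-Rho (150nM final) is added and fluorescence is read over time.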

The nature of assay [15]: Primary qHTS for small molecule stabilizers of the endoplasmic reticulum resident proteome: Secreted ER Calcium Modulated Protein (SERCaMP) assay (AID 1508630). Note: % is set by controls: 0 for no effect and ±100 for the full control effect. The note with it: SH-SY5Y GLuc-SERCaMP (Gaussia luciferase released on ER calcium loss) secretion, thapsigargin, luminescence; series mostly up to 38.4 µM. In outline: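 The SH-SY5Y reporter protocol was run at 3 concentrations up to 38.3 uM (primary) or 11 concentrations (follow-up): 16 h compound, 100 nM thapsigargin for 4 h, then extracellular luciferase luminescence.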

Assay [16] has as its target Glucocorticoid receptor (Homo sapiens) (UniProt P04150). The assay is described as follows: GR-GFP Redistribution (AID 450;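 active = compounds whose dose series gives a full or clear partial fitted curve of increased nuclear translocation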; note: potency is the fitted concentration of half-maximal effect). Conditions: U2OS GR-GFP nuclear translocation, laser cytometry, 2 h.
The target of assay [17] is Cytochrome P450 2D6 (Homo sapiens) (UniProt P10635). The assay is described as follows: qHTS Assay for Inhibitors and Substrates of Cytochrome P450 2D6 (AID 891). Note: potency is the fitted concentration of half-maximal effect; nearly all actives have a fitted effect of over 60% in size. Conditions: recombinant CYP2D6, luciferin-ME EGE luminescence; series mostly up to 57.1 µM. In outline: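 Luminescent read-out of luciferin formed by 5 nM human CYP2D6 demethylating 30 uM Luciferin-ME EGE (Km level) over 60 min at room temperature after NADPH regeneration addition. Data normalized to full inhibition by 1.43 uM quinidine.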

For assay [18], the target named is Cytochrome P450 2C19 (Homo sapiens) (UniProt P33261). As to the kind of experiment: qHTS Assay for Inhibitors and Substrates of Cytochrome P450 2C19 (AID 899). Note: potency is the fitted concentration of half-maximal effect; nearly all actives have a fitted effect of over 60% in size. The note with it: recombinant CYP2C19, luciferin-H EGE luminescence; series mostly up to 57.1 µM. In short, it runs like this:
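Luminescent read-out of luciferin formed from Luciferin-H EGE (10uM, equal to KM). Enzyme 5nM in 50mM KPO4; compound added, 10 min at 37C, then NADPH regenerating system for 60 min at 37C. Full inhibition defined by 57uM ketoconazole.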

Chain of Cytochrome P450 3A4 (Homo sapiens) (P08684 whole entry, looked up): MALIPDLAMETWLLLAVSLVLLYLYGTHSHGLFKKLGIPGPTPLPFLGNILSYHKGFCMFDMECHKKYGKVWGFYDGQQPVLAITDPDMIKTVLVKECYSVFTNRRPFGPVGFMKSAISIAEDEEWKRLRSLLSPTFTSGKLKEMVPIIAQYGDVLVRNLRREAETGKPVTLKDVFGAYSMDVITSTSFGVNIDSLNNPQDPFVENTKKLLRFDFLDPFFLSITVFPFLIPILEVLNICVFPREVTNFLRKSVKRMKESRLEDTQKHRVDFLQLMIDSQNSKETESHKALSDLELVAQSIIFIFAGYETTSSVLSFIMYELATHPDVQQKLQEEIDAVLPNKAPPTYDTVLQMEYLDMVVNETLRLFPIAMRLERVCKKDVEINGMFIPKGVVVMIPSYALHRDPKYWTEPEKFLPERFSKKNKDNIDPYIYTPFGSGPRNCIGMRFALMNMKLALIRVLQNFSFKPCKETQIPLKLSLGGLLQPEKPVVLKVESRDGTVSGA
Chain of Lysosomal acid glucosylceramidase (Homo sapiens) (P04062 whole entry, looked up): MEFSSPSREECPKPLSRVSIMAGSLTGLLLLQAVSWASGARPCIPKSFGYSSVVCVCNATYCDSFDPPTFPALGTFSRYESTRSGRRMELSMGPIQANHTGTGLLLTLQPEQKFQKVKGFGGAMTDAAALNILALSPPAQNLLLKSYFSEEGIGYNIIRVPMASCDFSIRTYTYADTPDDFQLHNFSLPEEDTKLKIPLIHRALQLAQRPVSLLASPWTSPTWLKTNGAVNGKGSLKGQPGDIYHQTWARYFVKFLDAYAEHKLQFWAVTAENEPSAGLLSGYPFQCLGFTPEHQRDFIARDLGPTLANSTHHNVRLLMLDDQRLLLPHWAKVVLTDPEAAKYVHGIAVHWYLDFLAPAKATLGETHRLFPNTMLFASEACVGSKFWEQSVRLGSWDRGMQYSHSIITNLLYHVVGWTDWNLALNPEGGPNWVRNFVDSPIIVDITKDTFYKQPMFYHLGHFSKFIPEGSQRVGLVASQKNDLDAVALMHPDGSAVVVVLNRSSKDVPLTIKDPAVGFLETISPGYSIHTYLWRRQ
Chain of Cytochrome P450 1A2 (Homo sapiens) (P05177 whole entry, looked up): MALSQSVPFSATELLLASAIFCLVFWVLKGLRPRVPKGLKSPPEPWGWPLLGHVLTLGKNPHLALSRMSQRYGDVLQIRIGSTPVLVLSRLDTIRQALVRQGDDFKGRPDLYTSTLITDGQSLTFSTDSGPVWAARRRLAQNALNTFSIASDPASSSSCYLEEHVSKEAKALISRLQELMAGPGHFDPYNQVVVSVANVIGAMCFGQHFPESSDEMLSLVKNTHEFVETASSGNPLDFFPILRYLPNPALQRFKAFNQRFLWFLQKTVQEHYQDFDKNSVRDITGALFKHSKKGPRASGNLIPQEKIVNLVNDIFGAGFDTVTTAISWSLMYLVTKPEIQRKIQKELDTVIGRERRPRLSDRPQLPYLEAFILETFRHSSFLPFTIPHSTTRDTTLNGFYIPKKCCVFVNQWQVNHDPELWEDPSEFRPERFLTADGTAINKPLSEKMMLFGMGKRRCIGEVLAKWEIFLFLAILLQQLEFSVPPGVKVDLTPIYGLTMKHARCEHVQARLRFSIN
Chain of Ubiquitin carboxyl-terminal hydrolase 1 (Homo sapiens) (O94782 whole entry, looked up): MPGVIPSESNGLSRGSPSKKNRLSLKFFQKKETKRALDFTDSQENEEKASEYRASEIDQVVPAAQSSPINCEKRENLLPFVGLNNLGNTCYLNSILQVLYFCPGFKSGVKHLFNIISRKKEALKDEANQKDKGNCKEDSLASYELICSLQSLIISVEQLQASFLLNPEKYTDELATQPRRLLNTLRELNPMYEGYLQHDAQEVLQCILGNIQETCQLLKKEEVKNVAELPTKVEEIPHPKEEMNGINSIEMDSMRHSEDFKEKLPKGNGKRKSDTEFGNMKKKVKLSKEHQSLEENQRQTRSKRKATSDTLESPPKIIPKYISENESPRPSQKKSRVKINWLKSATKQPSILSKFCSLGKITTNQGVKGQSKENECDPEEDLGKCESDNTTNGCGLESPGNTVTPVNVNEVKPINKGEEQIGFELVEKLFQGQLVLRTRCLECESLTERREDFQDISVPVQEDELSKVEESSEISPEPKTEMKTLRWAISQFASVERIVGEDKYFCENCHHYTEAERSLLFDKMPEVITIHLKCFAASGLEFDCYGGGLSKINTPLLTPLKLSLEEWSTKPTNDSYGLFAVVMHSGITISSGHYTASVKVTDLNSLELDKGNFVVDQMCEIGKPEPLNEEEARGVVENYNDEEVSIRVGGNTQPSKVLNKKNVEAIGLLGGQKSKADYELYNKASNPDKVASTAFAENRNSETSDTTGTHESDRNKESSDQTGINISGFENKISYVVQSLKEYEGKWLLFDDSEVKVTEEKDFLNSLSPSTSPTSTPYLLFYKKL
Chain of Cytochrome P450 2C19 (Homo sapiens) (P33261 whole entry, looked up): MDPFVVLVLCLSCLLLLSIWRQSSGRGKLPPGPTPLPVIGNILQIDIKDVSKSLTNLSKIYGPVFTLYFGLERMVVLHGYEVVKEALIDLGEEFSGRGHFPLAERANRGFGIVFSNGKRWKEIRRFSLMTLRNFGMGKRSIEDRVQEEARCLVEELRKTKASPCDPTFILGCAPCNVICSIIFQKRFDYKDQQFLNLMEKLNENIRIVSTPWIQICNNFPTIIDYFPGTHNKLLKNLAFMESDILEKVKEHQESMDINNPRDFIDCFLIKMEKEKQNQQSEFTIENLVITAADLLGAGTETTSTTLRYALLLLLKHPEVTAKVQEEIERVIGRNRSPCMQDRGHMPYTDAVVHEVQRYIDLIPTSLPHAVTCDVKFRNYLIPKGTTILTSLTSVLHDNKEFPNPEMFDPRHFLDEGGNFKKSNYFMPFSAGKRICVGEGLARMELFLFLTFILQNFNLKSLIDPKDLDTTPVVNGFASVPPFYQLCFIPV

For `COc1ccccc1-c1cncnc1NCc1cnc(C)cn1`, the Potency in [1] was greater than 11.4 µM; in [3] it was 20 µM (active); in [6] it was greater than 46 µM; in assay [9], 1.26 µM (active). The activity change, negative = inhibition in [2] is -7.64%; in assay [4], 2.58%. Further, the activity, negative = inhibition in assay [5] is 4.26%. Also, the Potency entry in assay [7], in assay [8], in [10], in [11], in assay [12] and in assay [13] was “inactive” each time. In assay [14], the Potency entry is “inactive”. Moreover, the result in assay [15] was inactive.
In the case of `c1nc(NCCN2CCOCC2)c2cc(-c3ccoc3)ccc2n1`, the Potency in assay [1] was greater than 11.4 µM; in assay [3], 12.6 µM (active); in assay [16], greater than 46 µM; in assay [6] it was greater than 46 µM; in [17], 2 µM (active); in assay [11], 0.708 µM (active). The values for the Potency in assay [12] and in assay [13] were 0.891 µM (active) and 0.355 µM (active), respectively. The activity change, negative = inhibition is -17.7% in [2] and -0.57% in [4]. Further, the activity, negative = inhibition in [5] was -6.63%. The Potency entry in assay [7], in [8], in assay [10] and in assay [14] was “inactive” each time. Besides, in [15], the result was inactive.
On to `COc1ccc(CNc2ccnc(-c3c(C)noc3C)n2)c(OC)c1`, for which the Potency in assay [1] is greater than 11.4 µM; in [3], 1.26 µM (active); in assay [16], greater than 46 µM; in assay [6] it was greater than 46 µM; in assay [9], 2.51 µM (active); in [18], 1.58 µM (active). Further, the activity change, negative = inhibition in assay [2] is 11.5%; in assay [4], 8.32%. Further, the activity, negative = inhibition in assay [5] is 0.0565%. The Potency entry in assay [7], in [10], in assay [11], in assay [12] and in [13] was “inactive” throughout. In assay [15], the outcome was inactive.
In the case of `COc1ccccc1-c1nc(NCc2cccnc2)c2ccccc2n1`, the Potency is greater than 11.4 µM in assay [1], 0.794 µM (active) in assay [3], greater than 46 µM in [16] and greater than 46 µM in assay [6]. Further, the results for the activity change, negative = inhibition in assay [2] and in assay [4] were 10.5% and -29.2%, respectively. Further, the activity, negative = inhibition in assay [5] is 12.9%. The Potency result in assay [7], in assay [8], in assay [10], in assay [11], in assay [12] and in assay [13] was “inactive” each time. Further, in [15], the outcome was inactive.
For the molecule `CN(Cc1ccco1)c1ncnc2ccc(-c3ccccc3C#N)cc12`, the Potency in assay [1] is greater than 11.4 µM; in assay [3], 1 µM (active); in assay [16], greater than 46 µM; in [6] it was greater than 46 µM; in assay [18], 1.26 µM (active); in [11], 11.2 µM (active). Further, in [12], the Potency is 7.08 µM (active). Besides, the activity change, negative = inhibition was -26.1% in [2] and 7.18% in assay [4]. The activity, negative = inhibition in assay [5] was 14.4%. Further, the Potency result in assay [7], in assay [10], in assay [13] and in assay [14] was “inactive” throughout. Also, in assay [15], the result was inactive.
`COc1ccc(-n2c(=O)c(-c3ccccc3)nc3cnc(N4CCOCC4)nc32)cc1`: the Potency was greater than 11.4 µM in assay [1], 15.8 µM (active) in [3], greater than 9.22 µM in [16] and greater than 46 µM in [6]. The results for the activity change, negative = inhibition in assay [2] and in assay [4] were 5.32% and 6.27%, respectively. For the same molecule, the activity, negative = inhibition in assay [5] is 6.26%. Also, the Potency result in assay [7], in assay [8], in assay [11], in assay [12], in [13] and in [14] was “inactive” in each case. For the same molecule, in [15], the result was inactive.
